Measurements: PubChem BioAssay (EPA / NIEHS)
Records with an inconclusive call do not appear. Activity calls are given as the source filed them. Rule for the calls, unless noted: active = hit-call score of the fitted dose curve at least 0.9, where 1 is the maximum; inconclusive = response in the unintended direction; inactive = score below 0.9.

Columns and labels:
[1] = target: Agonist Androgen Response Element (ARE), AR (gene 367) (UniProt P10275); assay: OT_AR_ARELUC_AG_1440: Odyssey Thera (OT) 24-hour CHO-K1 Luciferase Assay for Agonist Androgen Response Element (ARE) (AID 2283379)
Sequence of Agonist Androgen Response Element (ARE), AR (gene 367) (P10275 whole entry, looked up): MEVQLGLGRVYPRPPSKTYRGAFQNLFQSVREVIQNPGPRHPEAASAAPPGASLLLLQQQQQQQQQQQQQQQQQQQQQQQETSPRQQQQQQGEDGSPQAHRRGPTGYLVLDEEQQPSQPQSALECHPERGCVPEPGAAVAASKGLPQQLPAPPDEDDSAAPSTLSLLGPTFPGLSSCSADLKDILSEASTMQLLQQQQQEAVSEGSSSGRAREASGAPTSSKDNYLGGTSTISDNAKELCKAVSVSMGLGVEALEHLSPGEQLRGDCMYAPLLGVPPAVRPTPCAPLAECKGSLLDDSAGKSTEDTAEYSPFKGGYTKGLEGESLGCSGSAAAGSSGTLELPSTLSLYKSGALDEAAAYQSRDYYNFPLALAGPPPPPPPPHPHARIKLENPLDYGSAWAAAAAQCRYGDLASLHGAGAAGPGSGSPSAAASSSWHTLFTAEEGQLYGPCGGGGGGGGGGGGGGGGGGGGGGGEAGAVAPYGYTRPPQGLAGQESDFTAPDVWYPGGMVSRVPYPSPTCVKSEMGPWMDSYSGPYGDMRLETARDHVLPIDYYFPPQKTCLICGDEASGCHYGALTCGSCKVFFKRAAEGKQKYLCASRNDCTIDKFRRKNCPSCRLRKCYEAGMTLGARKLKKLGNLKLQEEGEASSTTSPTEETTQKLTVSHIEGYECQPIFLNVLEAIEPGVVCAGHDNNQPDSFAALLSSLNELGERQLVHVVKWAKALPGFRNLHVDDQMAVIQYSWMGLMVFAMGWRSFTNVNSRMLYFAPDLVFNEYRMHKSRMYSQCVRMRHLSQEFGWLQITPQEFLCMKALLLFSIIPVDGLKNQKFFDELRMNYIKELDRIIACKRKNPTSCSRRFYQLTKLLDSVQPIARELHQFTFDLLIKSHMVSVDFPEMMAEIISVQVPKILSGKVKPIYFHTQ
In short: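 Agonist mode, 24 h exposure in CHO-K1 ARE-luciferase cells; values reflect luminescence induction over vehicle.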

[2] = target: Estrogen receptor beta (Homo sapiens) (UniProt Q92731); assay: OT_ER_ERbERb_1440: Odyssey Thera (OT) 24-hour HEK293T Protein-Complementation Assay for Estrogen Receptor-beta/-beta Homodimer (AID 2283380);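 note: fluorescence gain from ER beta LBD homodimer complementation read by laser scanning cytometry; scored as signal increase over DMSO baseline for both agonists and antagonists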
Sequence of Estrogen receptor beta (Homo sapiens) (Q92731 whole entry, looked up, the tested form may be a part): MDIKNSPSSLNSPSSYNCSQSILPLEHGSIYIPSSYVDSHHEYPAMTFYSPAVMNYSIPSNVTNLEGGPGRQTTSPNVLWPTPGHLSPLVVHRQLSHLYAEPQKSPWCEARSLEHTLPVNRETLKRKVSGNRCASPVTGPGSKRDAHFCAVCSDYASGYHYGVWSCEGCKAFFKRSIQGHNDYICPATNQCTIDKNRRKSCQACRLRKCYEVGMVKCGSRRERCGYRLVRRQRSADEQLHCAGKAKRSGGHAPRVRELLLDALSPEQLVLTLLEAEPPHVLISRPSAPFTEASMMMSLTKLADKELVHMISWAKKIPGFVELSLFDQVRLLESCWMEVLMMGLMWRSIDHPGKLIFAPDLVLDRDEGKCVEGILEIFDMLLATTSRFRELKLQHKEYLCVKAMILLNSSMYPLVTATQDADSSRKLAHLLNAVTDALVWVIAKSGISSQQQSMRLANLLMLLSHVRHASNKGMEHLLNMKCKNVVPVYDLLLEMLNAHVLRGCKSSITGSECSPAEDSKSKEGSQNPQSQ
In short: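 Fluorescence increase, nuclear for agonists or whole-cell for antagonists, relative to DMSO vehicle, quantified by laser scanning cytometer after fixation and Draq5 staining. Readout from 24 h treatment of HEK293T cells carrying complementation-paired ER beta LBD (aa 310-547).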

[3] = target: Estrogen receptor (Homo sapiens) (UniProt P03372); assay: OT_ERa_GFPERaERE_0480: Odyssey Thera (OT) 8-hour HeLa Transcription Induction Assay for Estrogen Receptor (AID 2283381; active = hit-call score of the fitted dose curve at least 0.9, where 1 is the maximum; inactive = score below 0.9)
Sequence of Estrogen receptor (Homo sapiens) (P03372 whole entry, looked up): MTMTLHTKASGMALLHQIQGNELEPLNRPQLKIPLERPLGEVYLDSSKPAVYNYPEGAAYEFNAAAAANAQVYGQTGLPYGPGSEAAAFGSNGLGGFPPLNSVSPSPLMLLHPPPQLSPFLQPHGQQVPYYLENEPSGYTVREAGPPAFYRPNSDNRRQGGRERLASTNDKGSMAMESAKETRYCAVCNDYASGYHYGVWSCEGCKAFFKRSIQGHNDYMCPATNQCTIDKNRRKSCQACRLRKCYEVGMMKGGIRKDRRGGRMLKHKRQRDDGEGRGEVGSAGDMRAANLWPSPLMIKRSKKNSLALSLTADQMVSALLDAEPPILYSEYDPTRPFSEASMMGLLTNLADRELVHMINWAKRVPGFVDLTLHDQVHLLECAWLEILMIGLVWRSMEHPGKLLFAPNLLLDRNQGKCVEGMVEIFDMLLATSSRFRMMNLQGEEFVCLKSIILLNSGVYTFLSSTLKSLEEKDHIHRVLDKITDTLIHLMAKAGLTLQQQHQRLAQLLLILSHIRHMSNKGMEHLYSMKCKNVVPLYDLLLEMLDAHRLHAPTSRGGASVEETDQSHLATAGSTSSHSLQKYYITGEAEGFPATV
In short: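 HeLa cells dosed with compound and imaged by fluorescence microscopy at 8 h; GFP induction from an ERE reporter quantified by high-content image analysis and fitted as gain of signal against DMSO baseline.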

[4] = target: Estrogen receptor (Homo sapiens) (UniProt P03372); assay: OT_ERa_GFPERaERE_0120: Odyssey Thera (OT) 2-hour HeLa Transcription Induction Assay for Estrogen Receptor (AID 2283382)
In short: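 HeLa cells were dosed with test chemical and read 2 hours later for GFP-ERα/ERE-linked fluorescent protein induction by fluorescence microscopy. Gain-of-signal was fitted relative to DMSO baseline, quantified by high content image analysis.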

[5] = target: Retinoic acid receptor RXR-alpha (Homo sapiens) (UniProt P19793); assay: OT_NURR1_NURR1RXRa_1440: Odyssey Thera (OT) 24-hour HEK293T Protein Complementation Assay for Nurr1/retinoid X receptor (RXR) (AID 2283386)
Sequence of Retinoic acid receptor RXR-alpha (Homo sapiens) (P19793 whole entry, looked up, the tested form may be a part): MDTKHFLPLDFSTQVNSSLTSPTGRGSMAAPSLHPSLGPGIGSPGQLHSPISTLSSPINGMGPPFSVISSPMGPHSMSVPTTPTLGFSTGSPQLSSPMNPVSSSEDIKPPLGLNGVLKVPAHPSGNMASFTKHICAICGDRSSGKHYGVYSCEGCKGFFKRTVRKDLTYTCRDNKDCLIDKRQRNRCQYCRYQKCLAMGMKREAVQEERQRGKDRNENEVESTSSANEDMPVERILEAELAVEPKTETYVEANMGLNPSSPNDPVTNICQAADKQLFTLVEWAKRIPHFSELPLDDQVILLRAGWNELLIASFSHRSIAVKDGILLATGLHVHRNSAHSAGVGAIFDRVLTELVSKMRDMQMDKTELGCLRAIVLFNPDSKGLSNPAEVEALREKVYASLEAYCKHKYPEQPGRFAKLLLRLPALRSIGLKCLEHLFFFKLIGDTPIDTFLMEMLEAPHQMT
In short: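 HEK293T cells were dosed with compound and read 24 h later by fluorescence intensity in a protein-fragment complementation format, where Nurr1–RXRα interaction reconstitutes a split reporter. Activity was fitted as gain of signal relative to DMSO baseline.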

[6] = target: Peroxisome proliferator-activated receptor gamma (Homo sapiens) (UniProt P37231); assay: OT_PPARg_PPARgSRC1_0480: Odyssey Thera (OT) 8-hour Protein-Complementation Assay for Peroxisome Proliferator-activated Receptor Gamma / SRC-1 Co-activator (AID 2283387);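 note: nuclear to cytoplasmic split Venus YFP fluorescence ratio reporting PPARg SRC-1 interaction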
Sequence of Peroxisome proliferator-activated receptor gamma (Homo sapiens) (P37231 whole entry, looked up, the tested form may be a part): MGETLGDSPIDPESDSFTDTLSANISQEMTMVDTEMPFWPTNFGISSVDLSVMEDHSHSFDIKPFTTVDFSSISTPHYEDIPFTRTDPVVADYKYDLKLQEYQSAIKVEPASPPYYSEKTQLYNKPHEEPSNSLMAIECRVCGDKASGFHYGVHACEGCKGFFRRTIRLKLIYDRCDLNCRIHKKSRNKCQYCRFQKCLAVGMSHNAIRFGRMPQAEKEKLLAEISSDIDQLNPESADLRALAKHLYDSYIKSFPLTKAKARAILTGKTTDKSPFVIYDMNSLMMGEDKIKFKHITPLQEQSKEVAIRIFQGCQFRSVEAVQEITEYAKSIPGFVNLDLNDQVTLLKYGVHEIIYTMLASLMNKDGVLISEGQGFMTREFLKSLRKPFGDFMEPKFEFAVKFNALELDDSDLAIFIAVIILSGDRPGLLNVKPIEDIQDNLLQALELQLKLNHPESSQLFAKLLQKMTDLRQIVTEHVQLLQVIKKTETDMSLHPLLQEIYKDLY
In short: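 Protein-fragment complementation of split Venus YFP reports PPARg/SRC-1 interaction in HEK293T (transfected 48 h before treatment), exposed 8 h. Readout: N/C fluorescence ratio at 488 nm from imaging, Draq5 for segmentation, positive fit relative to DMSO.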

[7] = target: Retinoic acid receptor RXR-alpha (Homo sapiens) (UniProt P19793); assay: OT_NURR1_NURR1RXRa_0480: Odyssey Thera (OT) 8-hour HEK293T Protein Complementation Assay for Nurr1/retinoid X receptor (RXR) (AID 2283385)
In short: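 HEK293T cells expressing Nurr1 and RXRα fused to reporter fragments were dosed with compound for 8 hours. Complex formation was read as fluorescence intensity and analysed as gain of signal against DMSO as baseline.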

[8] = target: Bile acid receptor (Homo sapiens) (UniProt Q96RI1); assay: OT_FXR_FXRSRC1_0480: Odyssey Thera (OT) 8-hour HEK293T Protein-Complementation Assay for Farnesoid X receptor/SRC-1 Co-activator (AID 2283383)
Sequence of Bile acid receptor (Homo sapiens) (Q96RI1 whole entry, looked up, the tested form may be a part): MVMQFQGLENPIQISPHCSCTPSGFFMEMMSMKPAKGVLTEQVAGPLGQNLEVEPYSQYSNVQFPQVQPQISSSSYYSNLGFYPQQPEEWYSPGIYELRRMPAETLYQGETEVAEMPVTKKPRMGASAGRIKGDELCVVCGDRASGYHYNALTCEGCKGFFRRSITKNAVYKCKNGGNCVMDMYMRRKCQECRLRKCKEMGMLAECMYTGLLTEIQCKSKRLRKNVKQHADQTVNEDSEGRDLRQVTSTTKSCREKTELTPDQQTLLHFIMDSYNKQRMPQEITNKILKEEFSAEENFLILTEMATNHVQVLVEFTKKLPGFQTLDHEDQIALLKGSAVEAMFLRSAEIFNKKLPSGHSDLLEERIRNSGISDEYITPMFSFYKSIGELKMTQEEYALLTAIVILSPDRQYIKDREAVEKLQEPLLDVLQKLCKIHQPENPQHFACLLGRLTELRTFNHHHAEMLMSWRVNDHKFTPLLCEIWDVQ
In short: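 HEK293T cells expressing FXR and SRC-1 fused to reporter fragments were dosed with compound for 8 h; fluorescence from the reconstituted reporter marked co-activator recruitment. Gain of signal was fitted against the DMSO baseline.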

[9] = target: Peroxisome proliferator-activated receptor gamma (Homo sapiens) (UniProt P37231); assay: OT_PPARg_PPARgSRC1_1440: Odyssey Thera (OT) 24-hour Protein-Complementation Assay for Peroxisome Proliferator-activated Receptor Gamma/ SRC-1 Co-activator (AID 2283388);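 note: nuclear to cytoplasmic ratio of reconstituted Venus YFP fluorescence in fixed imaged cells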
In short: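 Transient HEK293T, YFP fragments 1-158/159-239 (mutant IFP1/IFP2) fused to PPARg/SRC-1; 24 h dosing; fix 4% formaldehyde, Draq5; Opera imaging 488/635 nm; N/C ratio, gain vs DMSO.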

[10] = target: mouse Estrogen Receptor alpha (Era), Esr1 (gene 13982) (UniProt P19785); assay: NVS_NR_mERa: NovaScreen (NVS) Nuclear Receptor Binding Assay for mouse Estrogen Receptor alpha (Era) (AID 2283378);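 note: hit means loss of bound radioligand signal relative to DMSO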
Sequence of mouse Estrogen Receptor alpha (Era), Esr1 (gene 13982) (P19785 whole entry, looked up): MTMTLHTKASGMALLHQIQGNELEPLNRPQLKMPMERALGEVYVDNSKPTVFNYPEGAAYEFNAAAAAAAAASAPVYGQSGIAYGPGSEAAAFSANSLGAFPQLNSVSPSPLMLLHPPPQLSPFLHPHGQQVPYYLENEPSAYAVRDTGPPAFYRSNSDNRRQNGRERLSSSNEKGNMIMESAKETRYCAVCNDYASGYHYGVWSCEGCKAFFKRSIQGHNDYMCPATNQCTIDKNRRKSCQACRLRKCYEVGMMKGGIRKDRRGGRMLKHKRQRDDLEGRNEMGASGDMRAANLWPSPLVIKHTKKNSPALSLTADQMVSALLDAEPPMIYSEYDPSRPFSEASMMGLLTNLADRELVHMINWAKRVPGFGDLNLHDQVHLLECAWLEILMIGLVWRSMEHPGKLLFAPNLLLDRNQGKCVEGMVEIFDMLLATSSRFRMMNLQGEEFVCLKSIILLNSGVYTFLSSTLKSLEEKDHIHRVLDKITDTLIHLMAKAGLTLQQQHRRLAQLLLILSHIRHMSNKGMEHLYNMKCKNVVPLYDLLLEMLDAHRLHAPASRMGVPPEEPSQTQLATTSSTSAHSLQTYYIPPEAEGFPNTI
In short: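 Test chemicals competed against a specific radioligand for binding to cell-free mouse Era. Duplicate wells at 25 uM were read 18 hours later by filter-based radiodetection, with loss of signal against DMSO scored as activity.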

Measured: outcome

CCCCCCCCCCOC(=O)c1ccccc1C(=O)OCCCCCCCC
inactive: [1] | [2] | [3] | [4] | [5] | [6]

CCO[Si](CC)(OCC)OCC
inactive: [1] | [2] | [3] | [4] | [7] | [5]

CC1COC(=O)O1 (stereo not drawn)
not listed: [9] | [10]
inactive: all other assays above

COc1cc(OC)c2ccc(=O)oc2c1
not listed: [6] | [8] | [10]
inactive: all other assays above

COc1ccccc1O
not listed: [1] | [9]
inactive: all other assays above

CCC(C)(C)C1CCC(OC)CC1 (stereo not drawn)
not listed: [1] | [9] | [10]
inactive: all other assays above

CCC(C)(C)C1CCC(=O)CC1
inactive: [10] | [1] | [3] | [4] | [7] | [5]
